Data as given in PubChem BioAssay AID1159580 (chemical genetic matrix, 2015).
“And” between values parts separate entries of the source, which are not always exact repeats. Equal values may be shown once. Among all 5,500 compounds or so, about 2,000 (36%) were called active. Not shown: some 18% with an inconclusive outcome. No stated cut-off is given here; in the data, active means normalized growth mostly below about 0.91 (no sharp cut-off); inconclusive means no clear call, values can overlap the other calls; inactive means mostly above about 0.92. The list shows a part of the results.

Experiment: chemical genetic growth profiling, strain panel (AID 1159580);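 further: tested at 20 µM; growth read once vehicle control cultures reached saturation at 30 °C; 1 = growth at the plate median or of vehicle wells; lower values mean less growth of the strain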
Details: growth OD

Measured: normalized growth

CCCCNc1cc(C(=O)O)cc(S(N)(=O)=O)c1Oc1ccccc1
inactive: S. cerevisiae deletion strains, locus YKL009W, strain mrt4, hits give low values 0.979 | S. cerevisiae deletion strains, locus YKL068W, hits give low values 0.986 | S. cerevisiae deletion strains, locus YKL085W, strain MDH1 (second series), hits give low values 0.989 | S. cerevisiae deletion strains, locus YKL085W, strain MDH1, hits give low values 0.989 | S. cerevisiae deletion strains, locus YKL160W, strain elf1, hits give low values 0.995 | S. cerevisiae deletion strains, locus YKL190W, strain CNB1, hits give low values 0.994 | S. cerevisiae deletion strains, locus YKR001C, strain vps1, hits give low values 0.983 | S. cerevisiae deletion strains, locus YKR026C, strain gcn3, hits give low values 1.01 | S. cerevisiae deletion strains, locus YKR091W, strain srl3, hits give low values 1 | S. cerevisiae deletion strains, locus YLL001W, strain dnm1, hits give low values 1 | S. cerevisiae deletion strains, locus YLL026W, hits give low values 0.992 | S. cerevisiae deletion strains, locus YLL041C, strain sdh2, hits give low values 0.991 | S. cerevisiae deletion strains, locus YLR027C, strain aat2, hits give low values 1.01 | S. cerevisiae deletion strains, locus YLR039C, strain RIC1, hits give low values 1.01 | S. cerevisiae deletion strains, locus YLR058C, strain SHM2, hits give low values 0.988 | S. cerevisiae deletion strains, locus YLR102C, strain apc9, hits give low values 0.984 | S. cerevisiae deletion strains, locus YLR113W, strain HOG1, hits give low values 1.04 | S. cerevisiae deletion strains, locus YLR221C, strain rsa3, hits give low values 1 | S. cerevisiae deletion strains, locus YLR258W, strain gsy2, hits give low values 0.995 | S. cerevisiae deletion strains, locus YLR262C, strain YPT6 (second series), hits give low values 1.02 | S. cerevisiae deletion strains, locus YLR262C, strain YPT6, hits give low values 1.02 | S. cerevisiae deletion strains, locus YLR268W, strain sec22, hits give low values 0.965 | S. cerevisiae deletion strains, locus YLR320W, strain mms22, hits give low values 0.976 | S. cerevisiae deletion strains, locus YLR330W, strain CHS5, hits give low values 0.995 | S. cerevisiae deletion strains, locus YLR342W, strain FKS1 (second series), hits give low values 0.975 | S. cerevisiae deletion strains, locus YLR342W, strain FKS1, hits give low values 0.976 | S. cerevisiae deletion strains, locus YLR357W, strain rsc2, hits give low values 0.977 | S. cerevisiae deletion strains, locus YLR370C, strain arc18, hits give low values 1.01 | S. cerevisiae deletion strains, locus YLR371W, strain rom2, hits give low values 0.984 | S. cerevisiae deletion strains, locus YLR384C, strain iki3, hits give low values 1.02 | S. cerevisiae deletion strains, locus YLR418C, strain cdc73, hits give low values 0.959 | S. cerevisiae deletion strains, locus YML016C, strain PPZ1, hits give low values 0.991 | S. cerevisiae deletion strains, locus YML032C, strain rad52, hits give low values 0.99 | S. cerevisiae deletion strains, locus YML120C, strain ndi1, hits give low values 0.994 | S. cerevisiae deletion strains, locus YML124C, strain tub3, hits give low values 0.974 | S. cerevisiae deletion strains, locus YMR058W, strain fet3, hits give low values 1.06 | S. cerevisiae deletion strains, locus YMR078C, strain ctf18, hits give low values 0.978 | S. cerevisiae deletion strains, locus YMR125W, strain sto1, hits give low values 1.01 | S. cerevisiae deletion strains, locus YMR129W, hits give low values 1.02 | S. cerevisiae deletion strains, locus YMR205C, strain PFK2, hits give low values 0.989 | S. cerevisiae deletion strains, locus YMR223W, strain ubp8, hits give low values 0.972 | S. cerevisiae deletion strains, locus YMR231W, strain pep5, hits give low values 1.01 | S. cerevisiae deletion strains, locus YMR263W, strain SAP30, hits give low values 0.997 | S. cerevisiae deletion strains, locus YMR307W, strain GAS1, hits give low values 0.957 | S. cerevisiae deletion strains, locus YNL067W, strain RPL9B, hits give low values 1.02 | S. cerevisiae deletion strains, locus YNL071W, strain lat1, hits give low values 1.02 | S. cerevisiae deletion strains, locus YNL128W, strain TEP1, hits give low values 0.981 | S. cerevisiae deletion strains, locus YNL153C, strain GIM3, hits give low values 1.05 and 1.02 | S. cerevisiae deletion strains, locus YNL175C, strain NOP13, hits give low values 1 | S. cerevisiae deletion strains, locus YNL183C, strain NPR1, hits give low values 0.967 | S. cerevisiae deletion strains, locus YNL197C, strain WHI3, hits give low values 1.04 | S. cerevisiae deletion strains, locus YNL209W, strain ssb2, hits give low values 1.01 | S. cerevisiae deletion strains, locus YNL224C, strain SQS1, hits give low values 0.999 | S. cerevisiae deletion strains, locus YNL233W, strain BNI4, hits give low values 1.01 | S. cerevisiae deletion strains, locus YNL248C, strain rpa49, hits give low values 0.987 | S. cerevisiae deletion strains, locus YNL250W, strain rad50, hits give low values 0.946 | S. cerevisiae deletion strains, locus YNL271C, strain bni1, hits give low values 0.967 | S. cerevisiae deletion strains, locus YNL298W, strain CLA4, hits give low values 0.969 | S. cerevisiae deletion strains, locus YNL307C, strain MCK1, hits give low values 0.975 | S. cerevisiae deletion strains, locus YNL322C, strain KRE1 (second series), hits give low values 0.982 | S. cerevisiae deletion strains, locus YNR049C, strain mso1, hits give low values 1 | S. cerevisiae deletion strains, locus YNR052C, strain pop2, hits give low values 0.977 | S. cerevisiae deletion strains, locus YOL006C, strain TOP1, hits give low values 1 | S. cerevisiae deletion strains, locus YOL012C, strain htz1 0.812 | S. cerevisiae deletion strains, locus YOL147C, strain pex11, hits give low values 0.977 | S. cerevisiae deletion strains, locus YOR001W, strain rrp6, hits give low values 1.01 | S. cerevisiae deletion strains, locus YOR061W, strain CKA2, hits give low values 0.99 | S. cerevisiae deletion strains, locus YOR069W, strain VPS5, hits give low values 0.986 | S. cerevisiae deletion strains, locus YOR070C, strain gyp1, hits give low values 0.998 | S. cerevisiae deletion strains, locus YOR080W, strain dia2, hits give low values 1.01 | S. cerevisiae deletion strains, locus YOR083W, strain WHI5 (second series), hits give low values 1.03 | S. cerevisiae deletion strains, locus YOR083W, strain WHI5, hits give low values 0.951 | S. cerevisiae deletion strains, locus YOR106W, strain vam3, hits give low values 1.03 | S. cerevisiae deletion strains, locus YOR136W, strain idh2, hits give low values 0.992 | S. cerevisiae deletion strains, locus YOR144C, strain elg1, hits give low values 0.982 | S. cerevisiae deletion strains, locus YOR184W, strain ser1, hits give low values 0.973 | S. cerevisiae deletion strains, locus YOR231W, strain MKK1, hits give low values 1.07 | S. cerevisiae deletion strains, locus YOR265W, strain rbl2, hits give low values 1 | S. cerevisiae deletion strains, locus YOR270C, strain vph1, hits give low values 1.05 | S. cerevisiae deletion strains, locus YOR290C, strain snf2, hits give low values 1 | S. cerevisiae deletion strains, locus YOR316C, strain cot1, hits give low values 0.986 | S. cerevisiae deletion strains, locus YPL051W, strain arl3, hits give low values 0.997 | S. cerevisiae deletion strains, locus YPL055C, strain LGE1, hits give low values 1.01 | S. cerevisiae deletion strains, locus YPL078C, strain atp4, hits give low values 1 | S. cerevisiae deletion strains, locus YPL106C, strain sse1, hits give low values 0.962 | S. cerevisiae deletion strains, locus YPL240C, strain hsp82, hits give low values 1 | S. cerevisiae deletion strains, locus YPL241C, strain CIN2, hits give low values 0.985 | S. cerevisiae deletion strains, locus YPL256C, strain CLN2, hits give low values 1.06 | S. cerevisiae deletion strains, locus YPR119W, strain clb2, hits give low values 0.983 | S. cerevisiae deletion strains, locus YPR141C, strain kar3, hits give low values 0.967 | S. cerevisiae deletion strains, locus YPR163C, strain tif3, hits give low values 0.983 | S. cerevisiae deletion strains, locus YPR167C, strain met16, hits give low values 0.986 | S. cerevisiae deletion strains, strain wtn01, hits give low values 0.958 | S. cerevisiae strains, strain wild type, hits give low values 0.999
